# Experimental data taken from PubChem BioAssay (Tox21).
# Activity calls are given as the source filed them. Calls come from the whole dose curve; as a rule, active = well fitted curve in the direction sought with a large enough effect in the repeat runs; inconclusive = weak or mixed curves; inactive = flat fitted curve, though single readings scatter.
# Experiment: qHTS assay to test for compound auto fluorescence at 590 nm (red) in HEK293 cell free culture (AID 720683)
# Details: cell-free medium autofluorescence, Ex540/Em590 red; series mostly up to 91.3 µM
# Text: U.S. Tox21 Program National Center for Advancing Translational Sciences [NCATS] NIH Chemical Genomics Center [NCGC] U.S. Environmental Protection Agency [EPA] National Institutes of Environmental Health Sciences [NIEHS] National Toxicology Program [NTP] U.S. Food and Drug Administration [FDA] Tox21 Assay Overview: Compound auto fluorescence often interferes with screening of the compound library against various biological targets and signaling pathways. Some of these compounds may have fluorophoric properties. Such properties may interfere with the assay outputs resulting in false positives and/or negatives. To decrease such complications and ensure the compound activities are relevant in terms of biological response, the Tox21 10K compound library was screened for auto fluorescence. From the fluorophores used as reporter signals in our screening assays, the auto fluorescence equivalencies of compounds against three fluorophores have been evaluated: Triamterene, Fluorescein and Rose Bengal sodium for blue, green and red fluorescence, respectively. The fluorescence intensities were measured using Excitation/Emission wavelengths at 405/460nm, 485/535nm and 540/590nm for blue, green and red labels, respectively. This assay includes the red fluorescence data.
# Tox21 Assay Protocol Summary: 5 uL of culture medium (DMEM containing 10% FBS) per well was dispensed into black wall/clear bottom 1536-well plates using a Multidrop Combi Dispenser (ThermoFisher Scientific, Waltham, MA). After 23 nL compound or DMSO vehicle was transferred into assay plate by a pintool work station (Kalypsys, San Diego, CA), fluorescence intensities in the assay plates were measured by an Envision (PerkinElmer, Shelton, CT) plate reader using three labels for measuring blue, green and red fluorescence at […] 460, 535 and 590nm respectively.
row,SMILES,outcome
1,CC(C)c1ccc(C(C)C)cc1,inactive
2,O=C1CCCCCCCCCCC1,inactive
3,OCC(CO)(CO)CO,inactive
4,CCN(CC)CCNC(=O)c1ccc(N)cc1,inactive
5,Brc1ccc(Oc2ccc(Br)cc2)cc1,inactive
6,NC(=O)NC(N)=O,inactive
7,COC(=O)CCCCC(=O)OC,inactive
8,C[Si](C)(C)N[Si](C)(C)C,inactive
9,Cc1nnc(NS(=O)(=O)c2ccc(N)cc2)s1,inactive
10,Nc1cccc(N)n1,inactive
11,OCCOCCOCCOCCOCCO,inactive
12,c1cnc2c(c1)ccc1cccnc12,inactive
13,O=C(O)Cc1c[nH]c2ccccc12,inactive
14,OC[C@H]1O[C@@H](Oc2ccc(O)cc2)[C@H](O)[C@@H](O)[C@@H]1O,inactive
15,CC(=O)Nc1ccc(CC(=O)O)cc1,inactive
16,NC(=O)c1ncn([C@@H]2O[C@H](CO)[C@@H](O)[C@H]2O)n1,inactive
17,CCCCC(=O)O,inactive
18,COCN(COC)c1nc(N(COC)COC)nc(N(COC)COC)n1,inactive
19,COc1c(Cl)ccc(Cl)c1C(=O)O,inactive
20,O=[N+]([O-])c1cc(C(F)(F)F)ccc1Cl,inactive

row,SMILES,outcome
1,CO[Si](CCCNCCN)(OC)OC,inactive
2,Oc1ccc(Cc2ccccc2O)cc1,inactive
3,CC1(C)C(=O)N(Cl)C(=O)N1Cl,inactive
4,COc1ccc(N)c(OC)c1,inactive
5,CCc1cccc(O)c1,inactive
6,OCC(O)CS (stereo not given),inactive
7,OB(O)O,inactive
8,CC(=O)C(C)C,inactive
9,C1CCCNCC1,inactive
10,CC(=O)OCc1ccc2c(c1)OCO2,inactive
11,O=C(c1ccccc1)c1ccc(O)c(O)c1O,inactive
12,COc1ccc([C@@H]2CC(=O)c3c(O)cc(O[C@@H]4O[C@H](CO[C@@H]5O[C@@H](C)[C@H](O)[C@@H](O)[C@H]5O)[C@@H](O)[C@H](O)[C@H]4O)cc3O2)cc1OC,inactive
13,Cc1ccc(Cl)cc1,inactive
14,CC(O)CNCC(C)O (stereo not given),inactive
15,CN1Cc2c(N)cccc2C(c2ccccc2)C1 (stereo not given),inactive
16,C=C(CC(=O)O)C(=O)O,inactive
17,C=CC(=O)NCOCCCC,inactive
18,O=C1O[C@H]([C@H](O)CO)C(O)=C1O,inactive
19,CCCCCC(C)=O,inactive
20,CC(C)(CO)CO,inactive
